Assay outcomes from PubChem BioAssay.
MazEF act – increases E. coli MazEF RNase cleavage of RNA; P0AE70; FAM/BHQ RNA-DNA oligo cleavage fluorescence, 5 h; activation, % at 20 µM; 350,000 tested, 0.32% active; AID 504720; in the data active = activation above about 50%
Target sequence (P0AE70 whole entry, looked up): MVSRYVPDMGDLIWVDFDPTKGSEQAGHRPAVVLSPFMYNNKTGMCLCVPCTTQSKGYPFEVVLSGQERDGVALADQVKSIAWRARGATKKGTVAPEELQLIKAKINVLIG
BoNT F protease – inhibitors of Botulinum neurotoxin F light chain protease | 360,000 tested, 0.22% active | inhibition, % at 10 µM | Multiplex microsphere protease cleavage assay, flow cytometry | AID 588497; in the data active = inhibition above about 35%, passing the limit was not always enough; inconclusive = no clear call, values can overlap the other calls; also: plate controls were buffer without enzyme for full effect and enzyme alone for no effect
Bead autofluor – compound fluorescence in toxin protease inhibitor counterscreen | fluorescence intensity (concentration not given with the values) | 360,000 tested, 3.1% active | compound autofluorescence counterscreen, microsphere flow cytometry; stronger effect = higher value; in the data active = fluorescence intensity above about 16000; inconclusive = no clear call, values can overlap the other calls
VHR inh abs – inhibitors of human VHR1 phosphatase (DUSP3) | recombinant VHR phosphatase, pNPP absorbance | 290,000 tested, 0.52% active | inhibition, % at 13.3 µM | P51452; in the data active = inhibition above about 50%
Target sequence (P51452 whole entry, looked up): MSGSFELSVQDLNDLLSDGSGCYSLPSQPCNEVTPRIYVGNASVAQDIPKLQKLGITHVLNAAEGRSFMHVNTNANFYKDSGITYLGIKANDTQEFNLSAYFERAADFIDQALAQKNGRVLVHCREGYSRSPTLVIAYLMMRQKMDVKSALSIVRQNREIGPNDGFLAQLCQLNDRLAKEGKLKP
BoNT-A LC inh2 – BoNT A light chain protease inhibition | 360,000 tested, 0.17% active | inhibition, % at 10 µM | multiplex microsphere protease substrate cleavage, flow cytometry | AID 588499; also: plate controls were buffer without enzyme for full effect and enzyme alone for no effect
Anthrax LF prot – anthrax lethal factor protease inhibition; multiplex microsphere protease cleavage assay, LF; P15917; inhibition, % at 10 µM; 360,000 tested, 0.12% active; also: plate controls were buffer without enzyme for full effect and enzyme alone for no effect
Active calls of the source: *; ? = inconclusive; · = not tested or not shown. The list is not random: actives were taken first. Their share in the collection is about 4.1%. Rule as the data show it, unless noted: active = inhibition above about 30%; inconclusive = no clear call, values can overlap the other calls; inactive = below that.

SMILES | MazEF act | BoNT F protease | Bead autofluor | VHR inh abs | BoNT-A LC inh2 | Anthrax LF prot
O=C(NC1CC1)c1ccc(-c2cnc3cccnn23)cc1 | · | -5 | 2978 | · | 0 | 8
CCC(c1nnnn1-c1ccc2c(c1)OCCO2)N1CCN(c2ccc(C)cc2)CC1 (stereo not drawn) | · | 0 | 4042 | · | -1 | -10
C(#Cc1ccccc1)CN1CCOCC1 | 9 | -6 | 4359 | 12 | 0 | -8
COc1ccccc1C1CCN(C(=O)c2ccc(C(C)(C)C)cc2)CC1 | 3 | -32 | 4539 | -5 | -2 | 0
Brc1ccc(-c2nnc(-c3cccnc3)o2)cc1 | 1 | ? | 4028 | · | -1 | -7
O=C(c1ccccc1)N1CCN(C(=O)c2ccccc2)CC1 | 9 | -4 | 3075 | -22 | 0 | -4
CCOC(=O)c1cnc(NCc2ccccc2)nc1C | 5 | -1 | 16359* | 11 | 0 | -3
CN(C)c1ccc2c(c1)OC(N)=C(C#N)C2c1cccc(F)c1 (stereo not drawn) | 52* | 34 | 12123 | -29 | 21 | 18
Cc1ccc(-n2nc(C(=O)O)cc2-c2ccc(Cl)cc2)cc1 | -7 | -1 | 4430 | 32 | -1 | -3
CN(C)c1ccnc(SCc2ccccc2Cl)c1C#N | -3 | -10 | 22367* | 8 | -6 | -2
COc1c(F)c(F)c(C(=O)Nc2ccc(N3CCN(Cc4ccccc4)CC3)cc2)c(F)c1F | -3 | -11 | 24627* | -10 | -4 | -10
Cc1cnc(C(=O)NCC(=O)Nc2ccccc2Br)cn1 | -2 | · | · | · | · | ·
COc1cccc(-c2csc(N3CCN(C(=O)Nc4ccccc4OC)CC3)n2)c1 | 1 | -7 | 21006* | 9 | ? | -5
CC(C)Nc1nc(NC(C)C)nc(C(N)=O)n1 | 6 | -4 | 16247* | 18 | 0 | 0
COc1cccc(-c2nnc3sc(-c4ccco4)nn23)c1 | 15 | 5 | 9927 | 21 | 0 | 0
c1ccc2c(NC3CCCC3)nnc(NC3CCCC3)c2c1 | 8 | -4 | 3938 | -9 | 2 | 2
CCOc1ccccc1NC(=O)C1C2C=CC(C2)C1C(=O)O (stereo not drawn) | -1 | -7 | 25672* | 17 | -4 | -2
O=C(NCc1cccc(F)c1)Nc1nnc([C@@H]2C[C@H](O)[C@@H](CO)O2)s1 | · | -2 | 3750 | · | 0 | -3
CCOC(=O)c1ccc(COC(=O)CNC(=O)CNC(=O)Cc2ccccc2)cc1 | -4 | -2 | 5526 | 12 | -1 | -1
O=S(=O)(c1cccc(-n2cnnn2)c1)N1CCOCC1 | 6 | 0 | 5253 | 23 | 0 | -2
CCc1cc(-c2nnn(CCC3COCCO3)c2CC)cc(CC)c1-c1cn(Cc2ccc3ccccc3c2)nn1 (stereo not drawn) | -4 | -10 | 3477 | · | -1 | -8
Cc1ccc(NC(=O)C2CCN(C(=O)NC3CCCCC3)CC2)cc1Cl | 0 | -6 | 3829 | -1 | 0 | -4
c1ccc(-c2nn3c(-c4ccccc4)nnc3o2)cc1 | 1 | -4 | 3076 | · | 0 | 1
COc1ccc(NC(=O)CSc2ccccn2)cc1OC | 10 | -6 | 2510 | 28 | 0 | 0
O=C(Nc1ccc(Cl)cc1)N[C@@H]1c2c(ccc3ccccc23)OC[C@@H]1CO | 6 | -2 | 23698* | 27 | -3 | -3
SMILES | MazEF act | BoNT F protease | Bead autofluor | VHR inh abs | BoNT-A LC inh2 | Anthrax LF prot
Cc1cc(C)n(CCCNC(=O)c2ccc(C)o2)n1 | 4 | 3 | 8494 | · | 4 | -4
O=C(Nc1ccc(N2CCN(C(=O)c3ccc(Cl)cc3)CC2)cc1)c1cc2ccccc2o1 | 14 | -4 | 21324* | 20 | -2 | 0
Cc1cccc(C)c1NC(=O)C1C2C=CC(C2)C1C(=O)O (stereo not drawn) | 11 | 3 | 3546 | 9 | 2 | -2
COCC(=O)Nc1ccc2c(c1)[C@@H]1C[C@H](CC(=O)OC)O[C@@H](CO)[C@@H]1O2 | 7 | 3 | 3775 | · | 0 | 1
CCCn1ncc(OC)c(Cl)c1=O | -2 | 2 | 21990* | 31 | 3 | -11
COc1cccc(C(C(=O)NC2CCCCC2)N(C(=O)Cc2cccs2)c2ccc(-n3cnnn3)c(OC)c2)c1 (stereo not drawn) | -8 | 2 | 22984* | 21 | 0 | -1
Cc1cc(C)nc(SCC(=O)NNS(=O)(=O)c2ccc(C#N)cc2)n1 | 3 | ? | ? | · | -3 | 0
CC(C)c1ccc(CN(C(=O)c2cc3ccccc3oc2=O)C2CCS(=O)(=O)C2)cc1 (stereo not drawn) | -1 | 5 | 21498* | 37 | ? | -12
O=C(N=c1ccn(-c2nc3ccccc3nc2NS(=O)(=O)c2ccc(Cl)cc2)cc1)c1cccs1 | 92* | -2 | 5100 | 4 | 0 | -4
C=CCn1cnc2c(c1=O)c1nc3ccccc3nc1n2/N=C/c1cccc(OC)c1OC | -6 | -14 | 4255 | 101* | 0 | -8
O=C(NC1CCCCC1)C(c1ccco1)N(C(=O)c1csnn1)C1CCCC1 (stereo not drawn) | 0 | 4 | 22986* | 5 | 1 | 3
CN=C1SC(CC(=O)Nc2cccc(C(F)(F)F)c2)C(=O)N1C (stereo not drawn) | 3 | -5 | 16700* | 7 | -1 | -1
Cc1ccc2nc(SCC(=O)Nc3ccc4sc(C)nc4c3)c(C#N)cc2c1 | 168* | -3 | 10098 | -1 | -1 | -4
CCOP(=O)(OCC)C(Nc1ccc(C)cc1)c1ccco1 (stereo not drawn) | 6 | -9 | 4086 | 12 | 0 | -1
Cc1cc(C(=O)NC2=NCCS2)cs1 | 1 | -10 | 22079* | 16 | ? | 0
Cc1cc(Cl)c(S(=O)(=O)N2CCN(c3ccc(F)cc3)CC2)cc1OCC(=O)NC1CCCCC1 | 4 | -3 | 16526* | 21 | -1 | -4
CC1(C(=O)NC2CCCCC2)CCC(=O)N1CCOc1ccccc1 (stereo not drawn) | · | 7 | 4196 | · | 0 | 2
Fc1cccc(CO/N=C/c2c(-c3ccccc3)nc3ccc(Cl)cn23)c1 | -13 | -4 | 16783* | 10 | -1 | 0
CCN(CC)c1ccc(/C=C(/C#N)c2nc3ccc(C)cc3[nH]2)c(OC(C)C)c1 | -168 | 64* | 27707* | 14 | -3 | -4
COC(=O)c1cc(OC)c(OC)cc1NC(=O)CSc1nnc(-c2cccnc2)n1C | 9 | -6 | 20945* | -14 | -4 | 1
COc1ccc(Cl)cc1NC(=O)Nn1cnnc1 | 2 | -2 | 16503* | 16 | 0 | -2
Cc1ccc(S(=O)(=O)O/N=C2\CCCc3ccccc32)cc1 | -10 | -4 | 2791 | 20 | 0 | -1
CCCCN1CCCCC1(C)C(=O)NCc1cccs1 (stereo not drawn) | · | -14 | 3742 | · | 1 | -1
CC(=O)Oc1oc(-c2ccccc2)nc1C=Nc1ccccc1 | -1 | 8 | 2670 | 52* | 0 | 0
CCOc1ccc(N(Cc2cc3ccc(C)cc3[nH]c2=O)C(=O)COC)cc1 | 10 | -5 | 4792 | 25 | 0 | 0
